Source: PubChem BioAssay (NCI)
About 83,000 compounds went through this panel and 20% of them were active in at least one assay; those are over-represented in the sample as a whole.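 Single-concentration screen, 48 h exposure, 96-well plates. Endpoint: percent growth. Below 10 = active.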 The source made the active and inactive calls.

Legend:
Assay in all cases: NCI-60 one-dose screen, 48 h (100 = growth as untreated, 0 = no growth, -100 = all killed)
Settings in all cases: 10 µM unless noted
[1] = tested on: RPMI-8226 leukemia
[2] = tested on: OVCAR-8 ovarian
[3] = tested on: OVCAR-5 ovarian
[4] = tested on: OVCAR-4 ovarian
[5] = tested on: SK-OV-3 ovarian
[6] = tested on: IGROV1 ovarian
[7] = tested on: OVCAR-3 ovarian
[8] = tested on: HS 578T breast
[9] = tested on: NCI/ADR-RES ovarian
[10] = tested on: T-47D breast
[11] = tested on: BT-549 breast
[12] = tested on: MDA-MB-435 melanoma
[13] = tested on: SW-620 colon
[14] = tested on: MCF7 breast
[15] = tested on: HCT-116 colon
[16] = tested on: HCC-2998 colon
[17] = tested on: KM12 colon

Measured: growth

COC(=O)c1nc(-c2ccccc2)oc1S(=O)(=O)n1nc(-c2ccccc2)cc1N
inactive: [1] 57.1% | [2] 75.8% | [3] 93.5% | [4] 107% | [5] 106% | [6] 73.6% | [7] 68.3% | [8] 101% | [9] 99% | [10] 49.5% | [11] 82.2% | [12] 63.6% | [13] 10.9% | [14] 80.9% | [15] 84.8% | [16] 108% | [17] 92.2%

COc1ccc(Cl)c([N+](=O)[O-])c1
inactive: [1] 106% | [2] 106% | [3] 102% | [4] 101% | [5] 98% | [6] 108% | [7] 112% | [8] 105% | [9] 102% | [10] 84% | [11] 104% | [12] 99.6% | [13] 103% | [14] 95.5% | [15] 108% | [16] 104% | [17] 102%

O=C1C(=O)c2c(nc3ccc(Br)cn23)-c2ccccc21
active: [1] -47.6% | [2] -90.7% | [3] -76.9% | [4] -95.1% | [5] -97.6% | [6] -51.5% | [7] -51.4% | [8] -52.2% | [9] -31.4% | [10] -59.8% | [11] -86.8% | [12] -94% | [13] -79.6% | [14] -54.1% | [15] -88.9% | [16] -82.5% | [17] -41.5%

CN1CC=C(c2cc(NC(=O)Nc3ccc(Oc4ccnc(NC(=O)C5CC5)c4)c(F)c3)cc(C(F)(F)F)c2)CC1
active: [1] -28% | [2] -2.13% | [3] 7.5% | [4] 3.24% | [6] 2.9% | [7] 8.26% | [8] -17.3% | [10] -0.194% | [11] -11.2% | [12] -12.4% | [13] -0.0556% | [14] -17.1% | [15] -10.7% | [17] -11.2%
inactive: [5] 17.1% | [9] 44.7% | [16] 11.8%

Cc1cc(C)n(-c2nc(-c3cccs3)c(C#N)c(=O)[nH]2)n1
inactive: [1] 105% | [2] 102% | [3] 105% | [4] 91.1% | [5] 90.9% | [6] 108% | [7] 94.7% | [8] 106% | [9] 85.7% | [10] 80.6% | [11] 83% | [12] 95.2% | [13] 102% | [14] 89.8% | [15] 85.1% | [16] 96.7% | [17] 97.9%

COc1ccc(C(C)c2cc(OC)c(OC)c(OC)c2)cc1 (centres undefined)
inactive: [1] 15.3% | [2] 10.9% | [3] 50.3% | [4] 34.3% | [5] 33.2% | [6] 28.5% | [8] 37.5% | [9] 13.8% | [10] 63.1% | [11] 24.6% | [13] 27% | [14] 13.8% | [16] 30.2%
active: [7] -14.1% | [12] -42.6% | [15] 4.67% | [17] 9.1%

O=C(NC[C@H](O)CN1CCc2ccccc2C1)c1cc(NC2COC2)ncn1
inactive: [1] 107% | [2] 97.3% | [3] 96.4% | [4] 91.5% | [5] 107% | [6] 76.9% | [7] 104% | [8] 122% | [9] 98.4% | [10] 83.4% | [11] 97.8% | [12] 95.1% | [13] 93.8% | [14] 80.2% | [15] 86.7% | [16] 98.8% | [17] 98.1%

O=C1C(=O)c2c(nc3ccc(C(F)(F)F)cn23)-c2ccccc21
active: [1] -26.6% | [2] -96% | [3] -78% | [4] -95.9% | [5] -99.6% | [6] -58.9% | [7] -63% | [8] -15.3% | [9] -14.1% | [10] -50.6% | [11] -85.2% | [12] -84.4% | [13] -60.4% | [14] -55.5% | [15] -74.9% | [16] -90.4% | [17] -61.7%

C=C(C)[C@@H]1CC[C@]2(C(=O)n3ccnc3)CC[C@]3(C)[C@H](CC[C@@H]4[C@@]5(C)CCCNC(C)(C)[C@@H]5CC[C@]43C)[C@@H]12
active: [1] -51.3% | [12] -34.4% | [13] -62.8% | [14] -20.3% | [15] -76.7% | [16] 6.43%
inactive: [2] 62.8% | [3] 74.9% | [4] 38.3% | [5] 61.9% | [6] 20.4% | [7] 30.9% | [8] 47.4% | [9] 32.9% | [10] 11.4% | [11] 40.2% | [17] 28.4%

CC1(c2ccccc2Cl)NC(=O)NC1=O (centres undefined)
inactive: [1] 102% | [2] 102% | [3] 106% | [4] 109% | [5] 97.3% | [6] 106% | [7] 106% | [8] 99.7% | [9] 96.9% | [10] 79.3% | [11] 99% | [12] 105% | [13] 102% | [14] 96.9% | [15] 107% | [16] 92.3% | [17] 109%

O=C(Nc1ccc2ncnc(Nc3ccc(F)c(Cl)c3)c2c1)c1ccccc1
active: [4] -39.8%
inactive: [1] 66.9% | [2] 79.1% | [3] 83.9% | [5] 45.1% | [6] 28.5% | [7] 32.5% | [8] 82.8% | [9] 65.9% | [10] 45.3% | [11] 74.2% | [12] 80.4% | [13] 88% | [14] 47.2% | [15] 47.2% | [16] 98.7% | [17] 79.6%

C(=C\c1cn(-c2ccccc2)nc1-c1ccccc1)/c1nnc(-c2c[nH]c3ccccc23)o1
inactive: [1] 40.8% | [2] 35.2% | [3] 93.3% | [4] 47.9% | [5] 91.8% | [6] 59.2% | [7] 20.9% | [8] 44.7% | [9] 51.8% | [10] 55.5% | [11] 81% | [12] 49% | [13] 45.8% | [14] 34.3% | [15] 24.7% | [16] 97.3% | [17] 37.9%

O=c1nc(-c2ccccc2)c2cc(-c3ccc(N4CCCC4)nc3)ccc2[nH]1
inactive: [1] 71.6% | [2] 89.2% | [3] 98.7% | [4] 85.3% | [5] 80.6% | [6] 66.1% | [7] 44.7% | [8] 67.8% | [9] 63.9% | [10] 62.3% | [11] 64% | [13] 45.8% | [14] 35.4% | [15] 45.7% | [16] 80.5% | [17] 56.7%
active: [12] -1.96%

Cc1cc2ccccc2c[n+]1CC(=O)c1ccc(-c2ccccc2)cc1
active: [4] 9.69%
inactive: [1] 19.6% | [2] 43.8% | [3] 73.1% | [5] 64.1% | [6] 49.2% | [7] 31.9% | [8] 83.5% | [9] 101% | [10] 38.2% | [11] 53.3% | [12] 66.3% | [13] 48.5% | [14] 29.3% | [15] 28.4% | [16] 61.8% | [17] 56.7%

C#Cc1ccccc1NC(=O)c1sc2nc3c(cc2c1N)CCCCCC3
inactive: [1] 56.4% | [2] 75.7% | [3] 93.1% | [5] 36.9% | [6] 74.5% | [7] 30.9% | [9] 67.4% | [10] 49.7% | [11] 37.3% | [12] 74.5% | [13] 27.6% | [14] 58.4% | [15] 75.5% | [16] 104% | [17] 42.7%
active: [4] -19% | [8] 8.22%

COc1cc(NCC(=O)Nc2cc(Nc3ccc(C)cc3)ncn2)c(Cl)c(OC)c1Cl
inactive: [1] 82.9% | [2] 88.4% | [3] 92.3% | [4] 78.5% | [5] 81.9% | [6] 82.5% | [7] 84.3% | [8] 83.5% | [9] 91.3% | [10] 70.6% | [11] 101% | [12] 102% | [13] 103% | [14] 78.6% | [15] 88.4% | [16] 92.6% | [17] 87.5%

Cc1cnc(-c2ccc(-c3ccc(NC(=O)Nc4c(F)cc(F)cc4F)cc3F)c3c2C(=O)NC3)[nH]1
active: [4] -16.5% | [7] -34% | [8] -5.61%
inactive: [1] 22.2% | [2] 39% | [3] 71% | [5] 49.6% | [6] 33% | [9] 72.4% | [10] 73.6% | [11] 55.8% | [12] 14.2% | [13] 10.1% | [14] 22.1% | [15] 14.2% | [16] 60.5% | [17] 11.7%
